From ChEMBL document CHEMBL1157539, “Thousands of chemical starting points for antimalarial lead identification” (Nature, 2010) come the findings set out here.

This test relates to Plasmodium falciparum. The test is described as follows: GSK_TCMDC: Inhibition of Plasmodium falciparum 3D7 in whole red blood cells, using parasite LDH activity as an index of growth. Test compounds present at 2uM. It is filed as functional.
Consider `O=C(NCCCCN1CCC(c2c[nH]c3ccccc23)CC1)c1sc(-c2ccc(C(F)(F)F)cc2)nc1CO`, for which the Inhibition was determined as 94%. Under `O=C(O)C(F)(F)F.OCC1CCN(Cc2ccc(-c3cccc(-c4nc5cc(F)ccc5[nH]4)c3)cc2)CC1` stands 100%; under `CC(C)[C@H]1CC[C@H](C)C[C@@H]1OC(=O)N[C@@H](Cc1ccc(O)cc1)C(=O)NC1CCN(Cc2ccc(OCCCN(C)C)cc2)C1` (stereo partly drawn), 99%. Take `O=C(NC1CCC1)C1CCN(C(c2ccccc2)c2cc(F)cc(F)c2)CC1` (stereo not drawn): the Inhibition came to 94%. Under `CCCCCCn1c(Sc2ccc(C#N)c([N+](=O)[O-])c2)nnc1-c1ccccc1` stands 97%. The value for `Cc1cccc2nc(-c3ccc(-c4cccc(NC(=O)c5cnccc5C(F)(F)F)c4)cc3)[nH]c12` was 84%; that for `Cc1ccc(N2CCN(CCCCNC(=O)c3ccc(NC(=O)c4ccc(Cl)cc4)cc3)CC2)c(C)c1` was 95%.

`O=C(/C=C/c1ccc(Cl)cc1)NCCCCCN1CCCC(C(=O)Nc2ccc(Cl)cc2)C1` (stereo not drawn) yielded an Inhibition of 94%. The value for `COc1ccc(-c2cccc(NC(=O)c3cccc(Cl)c3)c2)cc1CN1CCNCC1.O=C(O)C(F)(F)F` was 100%; that for `CCCCCc1ccc(N2C(N)=NC(N)=NC2(C)C)cc1.Cl` was 95%; that for `COc1ccc(CN2CCC(CNCCc3c(Cl)cccc3Cl)CC2)cc1.O=C(O)C(F)(F)F` was 98%. The value for `O=[N+]([O-])c1ccc(C=NNc2nc(Nc3ccccc3)nc(Nc3ccccc3)n2)o1` was 94%; that for `COc1cc2ncnc(Nc3ccc(Br)c(Cl)c3)c2cc1OC.Cl` was 100%.

In general, Inhibition refers to the drop in the measured response relative to a control, in per cent. Read a low Inhibition as a response near the control.
